Sampled rows, rich in hits. Any-hit rate of the full collection: about 19%.
AMA1 RON2 block: inhibitors of Plasmodium falciparum AMA1-RON2 interaction. AlphaScreen AMA1-biotinylated RON2 peptide binding. 360,000 tested, 0.2% active. Potency, µM (highest dose often 58.2 µM), without a hit: at the highest dose activity change, negative = inhibition, actives largely listed as inhibitors;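 also: potency is read from the fitted curve at half-maximal effect; 0% = vehicle wells and -100% = peptide control; nearly all actives have a fitted effect of over 45% in size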
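AMA1 (3D7) with his tag at 25 nM final met compounds first, then biotinylated RON2 peptide at 25 nM; detection used donor plus acceptor beads, 10 µg/mL apiece, read by AlphaScreen after 30 min at room temperature.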
Shiga toxin inh: inhibitors of Shiga toxin in Vero cells; inhibition, % at 38.7 µM; Vero cells, Shiga toxin protein synthesis inhibition reporter; 290,000 tested, 9.2% active; in the data active = inhibition mostly above about 28%, no sharp cut-off; inactive = mostly below about 43%; also: 0% is about no effect
Pf growth 48h: P. falciparum growth inhibition at 48 hours (one generation); Potency, µM (highest dose often 28.7 µM), inactives show at the highest dose activity change, negative = inhibition, usual class: inhibitors; 310,000 tested, 5.9% active; P. falciparum luciferase growth in erythrocytes, 48 h; also: potency is read from the fitted curve at half-maximal effect; % is scaled to controls: 0 for no effect and ±100 for the full control effect
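Luciferase-expressing parasites in RBCs, 2% Hct / 0.1% parasitemia final; RPMI 1640 + 0.5% Albumax; 37 C, 5% CO2, one generation; luminescence read-out, lower signal = inhibition.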
Pf growth 96h: P. falciparum growth inhibition at 96 hours | P. falciparum luciferase reporter growth, 96 h | Potency, µM (doses to about 28.7 µM), for inactives: at the top dose activity change, negative = inhibition, hits mostly inhibitors | 320,000 tested, 6.9% active | AID 504834; also: potency is read from the fitted curve at half-maximal effect; % is scaled to controls: 0 for no effect and ±100 for the full control effect
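Infected RBCs, 2% Hct / 0.05% parasitemia final; luciferase-reporter P. falciparum; cpd 96 h, 37 C, 5% CO2; luciferase detection reagent; luminescence.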
CHX counter: counter-screen hit for Shiga toxin inhibitors, cycloheximide; AID 2314; 300,000 tested, 12% active; max response, %; cell reporter, cycloheximide protein synthesis inhibition counterscreen; in the data active = max response mostly above about 13%, no sharp cut-off; inactive = mostly below about 14%; also: read at 38.3 µM for the half of the compounds with a filed dose; 0% is about no effect
SARS PLP yeast: SARS-CoV PLP inhibition in yeast; S. cerevisiae expressing SARS-CoV PLpro, growth rescue; Potency, µM (series often up to 32.9 µM), inactives show at the top dose activity, positive = growth rescue, most hits filed as activators; 330,000 tested, 0.19% active; AID 485353; calls by dose curve; also: potency is read from the fitted curve at half-maximal effect; 0% is about no effect; nearly all actives have a fitted effect of over 55% in size
Numbers without * were called inactive; i = inactive; ? = inconclusive; / = no result given; ! = not confirmed by another sample; [ ] = another dose, or the depositor's remark. Unless noted, calls follow the shape of the dose curve; as a rule, active = well fitted curve in the direction sought with a large enough effect; inconclusive = small, poorly fitted or top-dose-only effect, or another doubt; inactive = no such curve, though single readings can be large; an effect the other way counts as inactive or inconclusive.

SMILES	AMA1 RON2 block	Shiga toxin inh	Pf growth 48h	Pf growth 96h	CHX counter	SARS PLP yeast
O=C(Cn1cc([N+](=O)[O-])cn1)N1CCc2ccccc21	1%	2	6%	3%	-4	1%
COc1cc(CNCCc2ccccc2F)ccc1OCc1ccc(Cl)nc1	-4%	54	/	?	14	-3%
O=C(NCC1CCCO1)c1cccc2ccccc12 (stereo not drawn)	6%	-6	8%	?	-3	3%
OCc1nc2ccccc2n1C/C=C/c1ccccc1	51%	-10	9%	/	9	-2%
CC(=O)Nc1cccc(NC(=O)C2CCN(C(=O)c3ccco3)CC2)c1	2%	-5	18%	?	-7	-4%
O=C(CSc1ncc(-c2ccc(F)cc2)n1Cc1ccco1)Nc1nccs1	4%	2	/	/	0	2%
COC(=O)c1cc(NC(=O)c2ccc(C)cc2)c(=O)oc1C	2%	43	39%	85%	25*	0%
Cc1ccc(NC(=O)CCSc2nnnn2-c2ccc3c(c2)OCO3)cc1C	-1%	13	-29%	/	4	-11%
O=C(COC(=O)c1ccccc1)NCC1COc2ccccc2O1 (stereo not drawn)	-3%	/	/	/	/	/
Cc1ccc(C)c(S(=O)(=O)N2CCCOC2CNC(=O)C(=O)NCc2ccc3c(c2)OCO3)c1 (stereo not drawn)	-3%	3	-17%	?	1	-9%
CCCn1c(N2CCN(CC(=O)c3c[nH]c4ccccc34)CC2)nc2c1c(=O)[nH]c(=O)n2C	-13%	-5	9.3µM*	0.74µM*	-1	4%
O=C(CNC(=O)c1ccc(F)cc1)c1ccc(Cl)cc1	17%	69*	?	-7%	46*	4%
O=C(NCc1ccccc1)Nc1cccn(Cc2ccccc2)c1=O	18%	-4	-6%	8%	13	13%
Cc1ccc(NC(=O)c2cc(-c3cc(C)c(C)cc3O)n[nH]2)cc1C	39%	9	2.1µM*	2.6µM*	15*	1%
Cc1ccc(-c2nc(Nc3ccc(O)cc3)c3ccccc3n2)cc1	3%	56	/	-1%	14*	-7%
CN(C)/C=C1\SC(=S)N(c2ccc(F)cc2)C1=O	10%	32	?	81%	33*	-2%
CN(C(=O)c1nn(C)c2c1CS(=O)(=O)c1ccccc1-2)c1cccc(Cl)c1	14%	-4	-25%	-3%	1	0%
COc1ccc(-c2nn(C)c(=O)c3ccccc23)cc1NC(=O)Cn1nc(C)c2ccccc2c1=O	0%	21	10µM*	8%	1	-4%
CC(=O)Nc1nc(C)c(CCC2OCCO2)c(=O)[nH]1	-3%	-5	19%	17%	-4	-1%
CSc1ccccc1C(=O)C1CCCN(C(=O)CCN2CCCO2)C1 (stereo not drawn)	1%	9	37%	5.2µM*	2	-1%
CCN(CC)CCNC(=O)c1ccc(NC(=O)Cc2ccccc2F)cc1	-4%	19	?	23%	-4	-5%
Cc1ccc(N=C2NC(=O)/C(=C\c3ccc(C)s3)S2)cc1	-14%	7	?	1.7µM*	0	0%
O=C(O)/C=C/C(=O)Nc1ccccc1SC(F)(F)F	2%	10	0%	0%	-2	-83%
CCSc1nnc(NC(=O)c2cccnc2Cl)s1	-13%	54*	69%	65%	28*	-12%
CCn1cc(C(=O)NCCC(C)C)c(=O)c2cc(F)c(N3CCN(C)CC3)cc21	1%	-1	?	?	-3	1%
SMILES	AMA1 RON2 block	Shiga toxin inh	Pf growth 48h	Pf growth 96h	CHX counter	SARS PLP yeast
CCOc1ccc(NC(=O)CN(C)S(=O)(=O)c2cccc3cccnc23)cc1	7%	-9	4%	?	6	-1%
CCn1c(SCC(=O)N2c3ccccc3CCc3ccccc32)nc2c1c(=O)n(C)c(=O)n2C	7%	/	/	/	/	/
Cc1ccc(C)n1-c1ccc(N2CCOCC2)cc1	-25%	71	10µM*	?	22*	0%
C/C(N)=C(/C#N)C(=O)CSc1nnc(Nc2ccccc2C)s1	-17%	51*	58%	7.4µM*	46*	14%
CC1=NN(c2ccc(C)cc2)C(=O)/C1=C\C=C\c1ccccc1	?	3	13µM*	?	-1	-6%
CSCCC(NC(N)=O)C(=O)NCc1ccc(Cl)cc1 (stereo not drawn)	0%	-19	10%	/	-1	11%
O=C(COC(=O)c1cccnc1Nc1ccccc1F)NC1CC1	-1%[11.6 µM]	28	12%	41%	14*	/
O=S(=O)(NCc1ccccc1Cl)c1cccs1	16%	28	6%	36%	13	4%
CCOC(=O)c1cnn(-c2cc(Oc3ccccc3)ncn2)c1N	5%	-3	86%	0%	-1	7%
O=C(CN1C(=O)c2ccccc2S1(=O)=O)Nc1cccc(S(=O)(=O)N2CCCCC2)c1	-9%	/	/	/	/	-3%
O=C(N/N=C/c1cccn1-c1cccc(C(=O)O)c1)Nc1ccccc1	8%	52*	7%	-20%	31*	9%
CN1CCN(c2c(F)cc3c(=O)c(C(=O)O)cn4c3c2OCN4C)CC1	6%	-4	-30%	15µM*!	-3	0%
COc1ccc(-c2nc(NC(=O)Cn3cnnn3)sc2C)cc1	-1%	-3	22%	40%	15	0%
COc1ccc(NC(=O)CSc2ccc3nnc(-c4ccccn4)n3n2)cc1	-12%	-19	?	12µM*	10	-1%
CCOC(=O)c1c(/C=N/Nc2ccccc2)c2sc(C)cc2n1C	/	/	9.3µM*	?	/	-16%
Cc1nc([N+](=O)[O-])c(C(=O)OCc2cccc(Br)c2)n1C	-8%	28	2%	7.4µM*	8	-5%
O=C(c1ccccc1)c1c2c(cc3sc4ccccc4[n+]13)-c1cccc3cccc-2c13	-16%	38*	0.93µM*	0.47µM*	27*	-59%
CSc1nc(-c2ccc(F)cc2)cc(=O)[nH]1	-19%	7	-13%	?	-3	7%
c1ccc(-c2nc(NC3CCCC3)c3ccccc3n2)cc1	3%	44	?	10µM*	4	-6%
CCOC(=O)/C=C(/C)N1N=C(c2ccc(OC)cc2)CC1c1cccc([N+](=O)[O-])c1 (stereo not drawn)	43%	113*	?	?	46*	-4%
CC(C)c1nc(NCCN2CCOCC2)c(C#N)c2c1COC(C)(C)C2	-5%	-11	?	49%	-3	-12%
Cc1cccc(C)c1NC(=O)COC(=O)C1CC(=O)N(Cc2ccccc2)C1 (stereo not drawn)	-3%	-4	0%	8%	-4	-1%

Screening results (PubChem BioAssay)
